# Laboratory results published in PMC4336329 (PLoS ONE, 2015).
# Screen size: about 310,000 compounds; about 14,000 (4.5%) showed an effect of 50% or more. The effect is printed as a negative number. The entries come from a sample that favours strong results as a whole.
# Biological target: human ether-à-go-go-related gene (hERG) potassium channel (human, UniProt Q12809)
# Test: primary screen, population patch clamp on CHO cells stably expressing hERG; higher = less effect of the substance
# 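Note: peak tail current of the secondary pulse compared with the same well before compound.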
# human ether-à-go-go-related gene (hERG) potassium channel, sequence (Q12809 whole entry, looked up): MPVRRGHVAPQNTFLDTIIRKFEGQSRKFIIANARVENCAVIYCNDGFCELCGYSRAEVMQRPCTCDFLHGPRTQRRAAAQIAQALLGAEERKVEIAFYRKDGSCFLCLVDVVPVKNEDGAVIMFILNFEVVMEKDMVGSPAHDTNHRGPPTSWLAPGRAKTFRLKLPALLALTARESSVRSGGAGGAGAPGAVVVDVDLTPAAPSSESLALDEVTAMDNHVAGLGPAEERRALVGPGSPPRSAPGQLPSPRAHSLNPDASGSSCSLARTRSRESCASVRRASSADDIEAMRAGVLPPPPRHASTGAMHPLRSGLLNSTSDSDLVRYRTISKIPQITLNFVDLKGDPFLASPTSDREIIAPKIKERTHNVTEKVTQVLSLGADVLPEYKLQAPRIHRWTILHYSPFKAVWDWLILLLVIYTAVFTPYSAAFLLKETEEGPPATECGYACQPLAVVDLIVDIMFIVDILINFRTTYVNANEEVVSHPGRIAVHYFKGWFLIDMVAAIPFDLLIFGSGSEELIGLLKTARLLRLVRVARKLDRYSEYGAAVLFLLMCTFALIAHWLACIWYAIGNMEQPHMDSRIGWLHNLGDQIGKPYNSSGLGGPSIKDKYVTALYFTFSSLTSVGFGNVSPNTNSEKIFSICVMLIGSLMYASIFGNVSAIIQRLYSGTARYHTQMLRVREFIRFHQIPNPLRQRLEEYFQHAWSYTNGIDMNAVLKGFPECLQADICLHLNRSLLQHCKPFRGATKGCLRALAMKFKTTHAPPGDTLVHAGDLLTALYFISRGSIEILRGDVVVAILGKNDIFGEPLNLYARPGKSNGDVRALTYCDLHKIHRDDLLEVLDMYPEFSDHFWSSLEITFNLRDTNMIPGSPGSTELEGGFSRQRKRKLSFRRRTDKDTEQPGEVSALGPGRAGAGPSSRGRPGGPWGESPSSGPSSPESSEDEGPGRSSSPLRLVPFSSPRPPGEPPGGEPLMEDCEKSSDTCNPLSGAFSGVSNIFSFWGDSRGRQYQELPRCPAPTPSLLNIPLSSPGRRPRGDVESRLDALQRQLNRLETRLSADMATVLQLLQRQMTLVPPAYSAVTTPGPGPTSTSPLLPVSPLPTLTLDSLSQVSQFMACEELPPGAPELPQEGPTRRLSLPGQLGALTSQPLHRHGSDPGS
row,Compound,"hERG current change (%, negative = inhibition) at 10uM"
1,O=c1[nH]cc(NCCNc2ncc(C(F)(F)F)cc2Cl)c(=O)[nH]1,3.6%
2,O=C(CN1CCN(C(=O)c2ccco2)CC1)Nc1cc(C(F)(F)F)ccc1Cl,-63.6%
3,COc1cccc(NC(=O)CC2(CC(=O)O)CCCC2)c1,-39.8%
4,O=C(CCCC(=O)N(CC(=O)NC1CCCC1)Cc1ccc2c(c1)OCO2)Nc1ccccn1,-26.5%
5,CCOC(=O)CSc1nc2ccccc2c(=O)n1CC(C)C,-35.3%
6,Cc1ccccc1OCC(=O)NNC(=O)CN1C(=O)c2ccccc2C1=O,-9.07%
7,CCOC(=O)c1cnc2c(C(=O)OC)cccc2c1NCc1cccnc1,-70.5%
8,CN(CC(=O)Nc1ccc(Cl)c(Cl)c1)C(=O)CC1OC(=O)c2ccccc21 (stereo not drawn),-70.3%
9,CC(C)c1ccc(S(=O)(=O)N2CCN(CC(=O)Nc3ccc4c(c3)OCO4)CC2)cc1,-13.9%
10,COc1cccc(N(C(=O)c2sc(C)nc2C)C(C(=O)NCC2CCCO2)c2ccccc2)c1 (stereo not drawn),-8.87%
11,O=C(Cc1ccccc1F)NC1CCCN(Cc2ccc(Cl)cc2)C1 (stereo not drawn),-33.7%
12,Cc1ccccc1C(=O)Nc1ccnn1C1CCN(Cc2cnn(C(C)C)c2)CC1,-72.3%
13,CN(C)S(=O)(=O)c1cccc(C(=O)NCC2(N3CCOCC3)CCCCC2)c1,-13.4%
14,COc1cccc(CN2CCN(C(=O)c3cc(-c4ccncc4)nc4ccc(C)cc34)CC2)c1,-71%
15,CC1CN(C(=O)CCNC(=O)c2ccc(Br)cc2)CC(C)O1 (stereo not drawn),-4.12%
16,O=C(Nc1ccc(CN2CCOCC2)cc1)c1cc(Cl)ccc1Cl,0.807%
17,O=C(NC(=S)Nc1cc(S(=O)(=O)N2CCOCC2)ccc1N1CCOCC1)c1ccco1,-39.4%
18,CN(C(=O)c1ccc(S(=O)(=O)N2CCCC2)cc1)C1CCS(=O)(=O)C1 (stereo not drawn),4.75%
19,CC(C)(C)OC(=O)N1CCC(NC(=O)c2nc[nH]c2C(=O)NC2CCN(C(=O)OC(C)(C)C)CC2)CC1,-31.5%
20,O=C(Nc1ccc(S(=O)(=O)N2CCCCC2)cc1)c1ccc(=O)[nH]c1,7.49%
21,COc1cccc(-c2nnc(SCC(N)=O)n2-c2ccc(Cl)cc2)c1,-9.7%
22,COc1ccc(N2CCN(C(=O)CCC(=O)N3CCOc4ccc(C)cc43)CC2)cc1,-42.7%
23,C=C1CC[C@@]2(O)[C@H]3Cc4ccc(O)c5c4[C@@]2(CCN3CC2CC2)[C@H]1O5,-2.73%

row,Compound,"hERG current change (%, negative = inhibition) at 10uM"
1,Cc1ccc(S(=O)(=O)N2CCN(C3CCN(Cc4ccccc4)CC3)CC2)cc1.O=C(O)C(=O)O,-76.6%
2,CCC1CCCCN1C(=O)CCS(=O)(=O)c1ccccc1 (stereo not drawn),13.7%
3,Brc1ccc(CNCc2cccs2)cc1,-55.1%
4,CCCCCCCNC(=O)C1(CC2CC(c3ccc(Cl)cc3)=NO2)CCN(C(=O)Cc2ccc(F)cc2)CC1 (stereo not drawn),-11%
5,Cc1cc(C)nc(Nc2cccc(Cl)c2)n1.Cl,21.8%
6,COc1ccc(NC(=O)c2c(C)nn(-c3ccccc3)c2Cl)cc1,20.4%
7,COc1cc(C(CC(=O)N2CCCC2)c2c(OC)cc(OC)c3c(-c4ccccc4)cc(=O)oc23)cc(OC)c1OC (stereo not drawn),-10.5%
8,Cc1ccc2oc(=O)cc(CN3CCN(Cc4ccccc4)CC3)c2c1,-56.8%
9,Nc1[nH]n2c(=O)cc(-c3ccccc3)nc2c1N=Nc1ccccc1,11%
10,CC(=O)Nc1ccc(S(=O)(=O)Nc2nc(CN3CCOCC3)nc3sc4c(c23)CCCC4)cc1,-4%
11,Cc1[nH]nc(Nc2ccc(O)cc2)c1[N+](=O)[O-],23.6%
12,CS(=O)(=O)c1ccc(C(=O)N2CCN(Cc3ccccc3)CC2)cc1,-55%
13,Cc1sc2ncnc(NCC(c3ccccc3)N(C)C)c2c1C (stereo not drawn),-40.1%
14,O=S(N1CCc2ccccc21)C12CC3CC(CC(C3)C1)C2 (stereo not drawn),-6.09%
15,O=C(Nc1ccc(-c2n[nH]c(=S)o2)cc1)c1ccccc1,15.6%
16,N=C1SCC(=O)N1c1ccc(Cl)cc1,8.91%
17,COc1ccc(C2=Nn3c(nnc3-c3ccco3)SC2)cc1OC,-54.1%
18,O=C(O)C(=O)O.O=[N+]([O-])c1ccc(N2CCN(Cc3ccc([N+](=O)[O-])o3)CC2)cc1,-71.1%
19,COc1cccc(-c2ncc3ccccn23)c1.O=C(O)C(=O)O,-5%
20,COc1ccccc1CNC(=O)COC(=O)c1ccc(Cl)c(N)c1,21.8%
21,CN(C)Cc1c(O)ccc2cc(-c3nc4ccccc4n3C)c(=O)oc12,10.2%
22,COc1ccccc1OCC(=O)NCCc1nc2ccccc2[nH]1,2.13%
